Potency data for 40 molecules are collected here from PubChem BioAssay AID720549 (National Center for Advancing Translational Sciences (NCATS), 2013).

Values joined by “and” are separate entries in the source; they are usually repeats but may differ in a detail not shown here. Equal values may be shown once. Results filed as inconclusive are left out. Where a call stands in place of a potency, no number is given. Active and inactive are the calls of the source. The call rests on the fitted dose curve; in most records, active means well fitted inhibition curve with a large enough effect; inconclusive means small, poorly fitted or top-dose-only effect; inactive means flat fitted curve, though single readings scatter.

Chain of RecQ-like DNA helicase BLM (Homo sapiens) (P54132 whole entry, looked up): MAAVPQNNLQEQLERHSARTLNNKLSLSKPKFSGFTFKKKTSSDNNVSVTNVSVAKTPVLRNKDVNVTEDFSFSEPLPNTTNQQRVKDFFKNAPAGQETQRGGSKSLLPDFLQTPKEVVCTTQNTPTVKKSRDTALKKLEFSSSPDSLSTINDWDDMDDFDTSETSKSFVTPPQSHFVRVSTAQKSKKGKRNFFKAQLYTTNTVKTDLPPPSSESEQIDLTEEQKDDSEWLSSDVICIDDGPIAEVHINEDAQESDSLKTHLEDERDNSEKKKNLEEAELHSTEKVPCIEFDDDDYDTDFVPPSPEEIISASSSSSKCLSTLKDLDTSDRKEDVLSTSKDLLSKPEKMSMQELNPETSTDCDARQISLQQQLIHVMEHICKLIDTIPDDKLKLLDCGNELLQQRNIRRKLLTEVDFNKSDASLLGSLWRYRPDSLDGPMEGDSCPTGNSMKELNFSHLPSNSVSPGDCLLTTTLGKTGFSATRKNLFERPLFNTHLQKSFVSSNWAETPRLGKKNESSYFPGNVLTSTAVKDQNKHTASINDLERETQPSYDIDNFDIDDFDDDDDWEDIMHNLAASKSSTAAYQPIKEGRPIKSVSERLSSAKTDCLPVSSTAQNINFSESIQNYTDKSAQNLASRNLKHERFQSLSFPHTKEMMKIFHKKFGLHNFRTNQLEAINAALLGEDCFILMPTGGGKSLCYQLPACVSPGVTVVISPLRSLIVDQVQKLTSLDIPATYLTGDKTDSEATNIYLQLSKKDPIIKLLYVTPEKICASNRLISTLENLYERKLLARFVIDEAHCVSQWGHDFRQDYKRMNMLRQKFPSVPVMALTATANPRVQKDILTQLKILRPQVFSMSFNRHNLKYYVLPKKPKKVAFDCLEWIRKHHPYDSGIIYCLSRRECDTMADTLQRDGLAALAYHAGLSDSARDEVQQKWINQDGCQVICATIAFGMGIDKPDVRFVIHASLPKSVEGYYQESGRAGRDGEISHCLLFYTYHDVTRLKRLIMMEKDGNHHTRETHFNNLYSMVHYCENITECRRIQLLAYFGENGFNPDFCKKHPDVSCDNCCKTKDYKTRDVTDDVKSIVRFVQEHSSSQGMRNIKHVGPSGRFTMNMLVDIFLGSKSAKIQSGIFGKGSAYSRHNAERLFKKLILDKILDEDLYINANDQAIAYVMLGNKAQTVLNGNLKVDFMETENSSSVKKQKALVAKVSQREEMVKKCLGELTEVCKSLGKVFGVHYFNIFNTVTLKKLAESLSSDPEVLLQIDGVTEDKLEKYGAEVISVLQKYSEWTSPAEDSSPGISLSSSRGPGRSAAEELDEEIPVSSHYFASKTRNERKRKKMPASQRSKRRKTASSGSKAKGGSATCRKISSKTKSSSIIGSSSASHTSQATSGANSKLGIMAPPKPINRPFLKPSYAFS

For this test, the target named is RecQ-like DNA helicase BLM (Homo sapiens) (UniProt P54132). Briefly: qHTS for Inhibitors of Bloom's syndrome helicase (BLM): Helicase ATPase Orthogonal Confirmatory Assay for SAR. As to conditions: purified BLM helicase ATPase activity assay; series mostly up to 57.1 µM. The text has this:
Human RecQ DNA helicases participate in maintenance of genome stability and DNA repair. While other types of helicases have been explored as targets for drug development, members of the RecQ family have remained less well characterized. Mutations of the Bloom helicase gene have been associated with the rare human genetic disease called Bloom syndrome. […] Moreover, identified inhibitors can be used in cells and animal models to examine the consequences of inhibition on the survival of cancer cells where it has been shown that BLM plays an important role.
A fluorescence-based, biochemical assay in 1536 well format was developed to evaluate inhibition of BLM DNA unwinding activity. This assay was used to screen the MLPCN library. The resulting compounds were subjected to orthogonal and secondary biochemical assays to triage the initial hits, to classify compounds based on mode of action and to derive structure activity relationships (SARs) of candidate effectors. The data herein is the result of the Helicase ATPase orthogonal confirmatory assay. This luminescence assay employs a purified BLM enzyme and a single stranded BLM oligo substrate ([…]). For this assay increase in luminescence signal is greater than or equal to 700 RLU. Inhibition is the desired outcome for this assay.
NIH Chemical Genomics Center [NCGC]
NIH Molecular Libraries Probe Centers Network [MLPCN]
Assay Submitter (PI): Opher Gileadi, Structural Genomics Consortium, University of Oxford, UK
Three microliter of reaction buffer (25mM Tris-HCl pH 8.0, 50mM NaCl, 2mM MgCl2, 1mM DTT, and 0.01% Tween- 20, and 2nM BLM enzyme) was dispensed into a 1536-well assay plates (Greiner, solid white medium-binding) via Aurora Discovery BioRAPTR Flying Reagent Dispenser (FRD). Compounds (23nl each in columns 5-48) and control (23nl each in column 2 as dose-response) were transferred via a Kalypsys pintool equipped with a 1536-pin array. The plates were incubated for 15 min at room temperature followed by addition of 1 ul of substrates (200nM single-stranded oligonucleotide and 100uM ATP, final concentrations) to start the reaction. After 15 min., the reaction was terminated by the addition of 2.5ul of ADP-Glo Reagent I (Promega) to each well and incubation at room temperature for 30 min. Next, 5ul of ADP-Glo Reagent II (Promega) was added to each well. After 30 min at room temperature, the luminescence signal was detected using the ViewLux CCD imager. The data was normalized against no-inhibitor and no-enzyme controls and the resulting percent inhibition data were fitted to a sigmoidal dose response using a four-parameter Hill equation.
(In qHTS, concentration-response curves come from the screen itself.)
For `O=C(Nc1ccc2ccccc2c1)Nc1nnc(-c2ccccc2F)s1`, the Potency result is “inactive”.

As for `O=C(Nc1ccc2ccccc2c1)Nc1nnc(-c2ccc(F)cc2)s1`, the Potency entry was “inactive”.

Turning to `O=C(Nc1ccc(Cl)c([N+](=O)[O-])c1)Nc1nnc(-c2ccncc2)s1`, the Potency was 1.82 µM (active).

Take `Cc1cc(NC(=O)Nc2nnc(-c3ccncc3)s2)ccc1F`: the Potency entry is “inactive”.

Consider `Cc1cc(Nc2c(Nc3nnc(-c4ccncc4)s3)c(=O)c2=O)ccc1Cl`, for which the Potency entry is “inactive”.

On to `O=C(Nc1ccc(-c2nc3ccccc3[nH]2)cc1)Nc1ccc2c(c1)CCCO2`, for which the Potency result is “inactive”.

Consider `N#Cc1cc(NC(=O)Nc2nnc(-c3ccncc3)s2)ccc1-c1cn[nH]c1`, for which the Potency is 1.02 µM (active) and 5.13 µM (active).

Turning to `O=C(Nc1ccc2c(c1)OCCO2)Nc1nnc(-c2ccncc2)s1`, the Potency result was “inactive”.

On to `N#Cc1cc(NC(=O)Nc2nnc(-c3ccncc3)s2)ccc1-c1ccc[nH]1`, for which the Potency is 7.25 µM (active).

Take `CCOc1ccc(NC(=O)Nc2ccc(-c3nc4ccccc4[nH]3)cc2)cc1`: the Potency result is “inactive”.

`Cc1cc(NC(=O)Nc2nnc(-c3cccnc3)s2)ccc1F`: the Potency result is “inactive”.

Consider `Nc1ccc(-c2nnc(NC(=O)Nc3ccc(Cl)c(Cl)c3)s2)cc1`, for which the Potency result was “inactive”.

As to `O=C(Nc1ccc(Cl)c(Cl)c1)Nc1ccnc(-c2ccncc2)n1`, the Potency entry is “inactive”.

Regarding `O=C(Nc1ccc(N2CCOCC2)c(F)c1)Nc1nnc(-c2ccncc2)s1`, the Potency result is “inactive”.

In the case of `O=C(Nc1nnc(-c2ccncc2)s1)Oc1ccc2ccccc2c1`, the Potency was 32.4 µM (active).

With `O=C(Nc1ccc(F)c(C(F)(F)F)c1)Nc1nnc(-c2ccncc2)s1`, the Potency entry is “inactive”.

With `COc1ccc(-c2nnc(NC(=O)Nc3ccc4ccccc4c3)s2)cc1OC`, the Potency result is “inactive”.

For the molecule `O=C(Nc1ccc(Cl)c(C(F)(F)F)c1)Nc1nnc(-c2ccncc2)s1`, the Potency entry is “inactive”.

In the case of `O=C(Nc1ccc(Cl)c(Cl)c1)Nc1nc(-c2ccncc2)cs1`, the Potency entry is “inactive”.

In the case of `CC(C)(C)c1ccc(-c2nnc(NC(=O)Nc3ccc4ccccc4c3)s2)cc1`, the Potency result is “inactive”.

For the molecule `O=C(Nc1ccc2ccccc2c1)Nc1nnc(-c2ccc(Cl)cc2)s1`, the Potency result was “inactive”.

On to `O=C(Nc1ccc2sccc2c1)Nc1nnc(-c2ccncc2)s1`, for which the Potency is 7.25 µM (active).

In the case of `O=C(Cc1nnc(-c2ccncc2)s1)Nc1ccc(F)c(C(F)(F)F)c1`, the Potency result was “inactive”.

As for `O=C(Nc1ccc(Cl)c([N+](=O)[O-])c1)Nc1nnc(C2CCCCC2)s1`, the Potency result was “inactive”.

With `CN(C(=O)Nc1ccc2ccccc2c1)c1nnc(-c2ccncc2)s1`, the Potency entry is “inactive”.

Consider `O=C(Nc1ccc2ccccc2c1)Nc1nnc(-c2ccc(O)cc2)s1`, for which the Potency result is “inactive”.

As to `O=C(Nc1ccc(Cl)c(Cl)c1)Nc1ccc(-c2ccncc2)s1`, the Potency entry was “inactive”.

As for `O=C(Nc1ccc(-c2nc3ccccc3[nH]2)cc1)Nc1ccc2occc2c1`, the Potency result is “inactive”.

As to `O=c1c(Nc2ccc(Cl)c(Cl)c2)c(Nc2nnc(-c3ccncc3)s2)c1=O`, the Potency is 6.46 µM (active).

For the molecule `O=C(Cc1ccc2ccccc2c1)Nc1nnc(-c2ccncc2)s1`, the Potency was 16.2 µM (active).

Turning to `O=C(Nc1ccc(-c2nc3ccccc3[nH]2)cc1)Nc1ccc2c(c1)OCCO2`, the Potency result was “inactive”.

For `O=C(Nc1nnc(-c2ccncc2)s1)NC12CC3CC(CC(C3)C1)C2`, the Potency entry was “inactive”.

For the molecule `O=C(Nc1ccc(Oc2ccccc2)cc1)Nc1nnc(-c2ccncc2)s1`, the Potency result is “inactive”.

In the case of `O=C(NCc1ccccc1)Nc1nnc(-c2ccncc2)s1`, the Potency entry was “inactive”.

As for `O=C(Nc1cccc(C(=O)O)c1)Nc1nnc(-c2ccncc2)s1`, the Potency entry is “inactive”.

As for `O=C(Nc1ccc(F)c(C(F)(F)F)c1)Nc1nnc(C2CCCCC2)s1`, the Potency entry is “inactive”.

Regarding `O=C(Nc1ccc(Br)cc1)Nc1nnc(-c2ccncc2)s1`, the Potency is 8.13 µM (active).

`COc1ccc(OC)c(-c2nnc(NC(=O)Nc3ccc4ccccc4c3)s2)c1`: the Potency entry was “inactive”.

For `O=C(Nc1ccc2ccccc2c1)Nc1nnc(-c2ccncc2)s1`, the Potency is 3.24 µM (active).

With `O=C(Nc1nnc(-c2ccncc2)s1)Nc1cc(C(F)(F)F)ccc1F`, the Potency entry is “inactive”.
